Measurements reported in PubChem BioAssay AID624298 (National Center for Advancing Translational Sciences (NCATS), 2012).
Results filed as inconclusive are left out. Calls of active or inactive are those of the source. The call rests on the fitted dose curve; in most records, active means well fitted activation curve with a large enough effect; inconclusive means small, poorly fitted or top-dose-only effect; inactive means no such curve, though single readings can be large or run the other way.

assay: Activators of T cell receptors: Hit Validation; conditions: primary human leukocytes, cytokine release by HTRF, 48 h, TCR-stimulated with anti-CD3 beads; series mostly up to 46.1 µM; activation: at the top concentration; on activation: 0% is about no effect
How it was run: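 Readout is IL-2 secretion by HTRF, measured after 48 hr in which primary human leukocytes received compound together with a-CD3 beads as the only TCR stimulus.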
Potency means the concentration at half of the fitted maximal effect.

SMILES	activation	Potency
CC1CCN(CCNC(=O)C2CCN(S(=O)(=O)c3cccc4nsnc34)CC2)CC1	-0.821% (inactive)	
COc1ccc(CN(C)C(C)C(=O)N(C)CC(=O)Nc2ccc(C)cc2)cc1F (configuration not stated)	1.21% (inactive)	
Cc1noc(C)c1C(=O)OC(C)C(=O)N1CCc2ccccc21 (configuration not stated)	4.82% (inactive)	
O=C1N=C(O)CN1/N=C/c1ccc(-c2ccc([N+](=O)[O-])cc2)o1	3.53% (inactive)	
O=C(CCOc1ccccc1)Nc1ccc(S(=O)(=O)Nc2ncccn2)cc1	-10.8% (inactive)	
CCN(CC)c1ccc2nc3ccccc3[n+](CC)c2c1		4.99 µM (active)
CCN(CC(=O)Nc1ccccc1C(F)(F)F)C(=O)c1ccccc1Sc1ccccc1C#N	4.67% (inactive)	
CC(=O)NS(=O)(=O)c1ccc(NC(=S)NC(=O)COc2ccccc2C)cc1		14.1 µM (active)
Cc1[nH]c2ccccc2c1C(=O)CSc1nnc(C2CC2)o1	4.8% (inactive)	
CN(C)CCC[C@]1(c2ccc(F)cc2)OCc2cc(C#N)ccc21	10.7% (inactive)	
CC(=O)Nc1nnc(S(N)(=O)=O)s1	0.127% (inactive)	
COc1cccc(-n2c(SCC(=O)NC3CCS(=O)(=O)C3)nc3ccccc3c2=O)c1 (configuration not stated)	-5.08% (inactive)	
